# Rows were chosen to be rich in hits. Some 3.5% of all compounds tested hit in one or more screens of this group.
# TEAD-YAP inh: TEAD-YAP interaction inhibition, primary screen, TEAD-YAP interaction inhibitor project, luminescence, HEK-TIYL cells; AID 1259422, 2018; hit rate 1.4% among 640,000; TEAD-Gal4/YAP UAS-luciferase luminescence; inhibition, % at 9.12 µM; in the data active means inhibition above about 32%;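 further: 0% = median of test compound wells and 100% = reference inhibitor wells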
# MITF inh: MITF inhibitors, primary screen, biochemical, AlphaScreen, human; AID 1259374, 2018; AlphaScreen MITF homodimerization, bead proximity signal; hit rate 0.91% among 650,000; inhibition, % at 2.6 µM; in the data active means inhibition above about 50%;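 further: 0% = vehicle wells with protein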
# GPR151 ag: activators of human GPR151, primary screen, cell-based, PathHunter beta-arrestin, luminescence | PathHunter beta-arrestin GPR151 cells | G-protein coupled receptor 151 (Homo sapiens), Q8TDV0 | hit rate 1% among 650,000 | activation, % at 11.2 µM | AID 1508602, 2020; in the data active means activation above about 4.9%;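 further: 0% = median of compound wells and 100% = cells with positive control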
# FBW7 activator: FBW7 E3 ligase activators, primary screen, biochemical, AlphaScreen, human; AlphaScreen FBW7–phospho-cyclin E peptide binding, activator screen; AID 1259310, 2017; F-box/WD repeat-containing protein 7 (Homo sapiens), Q969H0; hit rate 0.13% among 650,000; normalized activity (activation), % at 26.1 µM; in the data active means normalized activity above about 1.9%;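 further: purified mutant Fbw7 with reduced substrate affinity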
# Target sequence (Q969H0 whole entry, looked up): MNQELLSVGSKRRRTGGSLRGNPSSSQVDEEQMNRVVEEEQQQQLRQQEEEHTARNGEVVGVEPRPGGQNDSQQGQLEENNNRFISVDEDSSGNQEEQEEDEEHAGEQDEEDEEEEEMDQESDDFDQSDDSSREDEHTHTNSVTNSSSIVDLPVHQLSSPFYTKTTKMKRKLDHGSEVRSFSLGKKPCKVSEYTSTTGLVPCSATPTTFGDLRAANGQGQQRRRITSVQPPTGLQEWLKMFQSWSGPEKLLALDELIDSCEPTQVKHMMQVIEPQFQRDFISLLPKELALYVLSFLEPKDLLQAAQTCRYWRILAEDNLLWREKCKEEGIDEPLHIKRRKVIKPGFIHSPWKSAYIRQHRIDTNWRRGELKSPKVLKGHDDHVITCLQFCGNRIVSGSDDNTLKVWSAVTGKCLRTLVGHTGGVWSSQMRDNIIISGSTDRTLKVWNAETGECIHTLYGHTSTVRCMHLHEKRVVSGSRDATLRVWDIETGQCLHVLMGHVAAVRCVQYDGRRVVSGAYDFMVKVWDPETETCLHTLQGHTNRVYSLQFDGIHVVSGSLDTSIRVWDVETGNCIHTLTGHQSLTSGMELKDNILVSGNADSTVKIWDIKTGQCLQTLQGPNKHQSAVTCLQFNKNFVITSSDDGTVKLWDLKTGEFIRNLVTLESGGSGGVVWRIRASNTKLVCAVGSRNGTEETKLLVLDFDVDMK
# * = called active by the depositor.
SMILES,TEAD-YAP inh,MITF inh,GPR151 ag,FBW7 activator
CCOC(=O)c1sc(NC(=O)CN2CCCCC2C)c(C(=O)OCC)c1C (stereo unspecified),0.2,24.4,-1.4,0.0
COc1ccc(NC(C)=O)cc1NC(=O)CCNC(=O)c1ccccc1,6.8,5.3,-0.2,-0.1
CC(C)n1cnc2c(NC3CCN(Cc4ccccc4)CC3)nc(-c3ccc(C(=O)NC4CC4)cc3)nc21,51.6*,1.2,1.9,-0.1
Oc1ccc(-c2cnc3ccc(NCc4ccc(F)cc4)nn23)cc1,40.2*,-18.0,0.4,-0.1
CN1CCN(Nc2ncnc3c2cnn3-c2cccc(Cl)c2)CC1,-28.7,2.1,-0.9,0.3
COCCCNC(=O)c1ccc2c(c1)N=C(C)c1c(C)ccc(C)c1S2,55.9*,8.2,-0.1,0.2
COCc1cc(CN2CCC(C)CC2)c(O)c2ncccc12,64.9*,103.9*,-0.2,-1.2
Cc1cc(OCC(=O)Nc2ccc(F)cc2)ccc1[N+](=O)[O-],-12.0,1.1,-0.9,0.3
CCCCN=Cc1c(O)n(-c2ccc(Br)cc2)c(=O)[nH]c1=O,5.1,-6.1,0.3,-0.2
CCN(CC)CC(=O)Nc1cccc(OC)c1,-0.7,1.5,2.7,0.1
CCOC(=O)c1c[nH]c2c(C)c3[nH]c(C)c(C)c3cc2c1=O,-10.8,-10.3,-0.2,-0.1
CCCCC(=O)Nc1c2c(nc3c1CCC3)CCCC2,-4.1,-5.5,-0.5,-0.1
Cc1cc(NS(=O)(=O)c2ccc(NC(=O)c3ccc([N+](=O)[O-])cc3Cl)cc2)nc(C)n1,-8.1,18.6,-1.3,-0.1
CCC(C)NC(=O)CN(c1cccc(OC)c1)S(C)(=O)=O (stereo unspecified),1.9,-1.7,-0.1,0.1
O=C(Nc1cc([N+](=O)[O-])ccc1F)c1ccc(Br)cc1,39.1*,-8.7,2.7,-0.1
COc1cc(-c2cnc3c(NCc4cccnc4)nccn23)cc(OC)c1OC,39.3*,-9.2,0.3,-0.1
CCCS(=O)(=O)N1CCN(Cc2ccc(OC)c(Br)c2)CC1,5.9,10.8,1.1,0.0
COc1cccc(-c2noc(C3CCCN(C(=O)Nc4ccc(C(F)(F)F)cc4)C3)n2)c1 (stereo unspecified),-22.7,4.2,0.1,0.1
c1ccc(OCCn2c(Nn3cnnc3)nc3ccccc32)cc1,8.2,10.2,0.4,-0.3
O=C(NC(=S)NNC(=O)c1cc2ccccc2cc1O)c1ccco1,34.5*,14.5,-0.6,-0.4
COc1ccc(OC)c(NS(=O)(=O)c2ccc3[nH]c4c(c3c2)CCCC4)c1,35.4*,-2.1,2.0,-0.1
COc1cc(C(F)(F)F)c(C(=O)NC2(O)C(=O)c3ccccc3C2=O)cn1,2.3,3.4,-1.1,-0.6
CC1=C(C(=O)OCc2ccccc2)C(c2cn(-c3ccccc3)nc2-c2ccc(F)cc2)C(C(=O)OCc2ccccc2)=C(C)N1,-8.5,33.9,0.8,1.9*
Fc1cccc(Oc2ncnc3c2cnn3-c2cccc(Cl)c2)c1,-2.6,-8.2,-1.4,-0.1
Cc1cc(C(=O)NN=C2C3CC4CC(C3)CC2C4)c2ccccc2n1,47.3*,0.4,-0.9,-0.1
SMILES,TEAD-YAP inh,MITF inh,GPR151 ag,FBW7 activator
C/C(=N\NC(=O)c1nnn(-c2nonc2N)c1C)c1ccc(F)cc1F,-4.0,12.7,-1.1,0.0
Cc1nc(-c2ccc(NC(=O)c3ccccc3F)cc2)cs1,-2.5,-8.2,-6.1,-0.2
CC[C@]1(O)CC2CN(CCc3c([nH]c4ccccc34)[C@@](C(=O)OC)(c3cc4c(cc3OC)N(C)[C@H]3[C@@](O)(C(N)=O)[C@H](O)[C@]5(CC)C=CCN6CC[C@]43[C@@H]65)C2)C1 (stereo partly specified),47.0*,-11.9,-2.9,-0.1
Cc1cnc(Nc2ccc(-n3ccnc3)cc2)nc1NCc1cccc(C(F)(F)F)c1,36.7*,-10.2,0.1,0.1
CC12C=CC3(O1)C(C(=O)N(C1CCCC1)C3C(=O)NC1CCCCC1)C2C(=O)Nc1ccc(Cl)c(Cl)c1 (stereo unspecified),-0.7,-1.2,1.5,0.0
COc1ccccc1/C=C(/C#N)C(=O)Nc1ccc(O)cc1,9.6,-9.3,0.8,0.1
CSc1ncccc1C(=O)OCC(=O)N1c2ccccc2CC1C (stereo unspecified),1.8,-4.0,0.7,-0.2
COC(=O)c1ccccc1C(=O)N1CCc2nnc(CNC(=O)c3ccccc3)n2CC1,-0.3,-1.1,-0.1,0.0
O=C(CN(Cc1ccc(Br)cc1)S(=O)(=O)c1ccccc1)N1CCC(Cc2ccccc2)CC1,-31.8,6.4,1.5,0.1
Cc1nc2ccccc2c(=O)n1/N=C/c1ccc(O)c(O)c1O,3.3,57.4*,-0.3,-0.2
CC(C)N(CCNc1nc(-c2ccc(N3CCN(C)CC3)cc2)nc2c1ncn2C(C)C)C(C)C,38.8*,13.1,0.4,0.2
CCOc1ccc(/C=C(/C#N)C(=O)Nc2ccc(O)cc2)cc1OC,-3.3,-4.8,-0.4,0.1
Cc1nc(CCNC(=O)Cn2cc(NC(=O)c3ccc4c(c3)OCO4)cn2)nc2c1CCC2,9.9,9.2,3.4,0.2
Cc1ccsc1/C=N/Nc1ccc(C(=O)O)cc1,49.1*,1.1,-6.4,-0.1
COc1ccc(/C=N/NC(=O)c2cn(C)c3ccccc23)cc1O,32.7*,5.9,-0.4,0.1
Cc1ccc(CN2CCNC(=O)C2CC(=O)N(C)CCc2cnn(C)c2)cc1 (stereo unspecified),0.8,8.6,0.2,-0.2
O=C(CN1C(=O)NC2(CCSC2)C1=O)c1ccc(S(=O)(=O)N2CCCC2)cc1 (stereo unspecified),0.0,-4.0,-1.2,0.0
C/C=C1/[C@H]2C=C(C)C[C@]1(N)c1ccc(=O)[nH]c1C2,5.7,-12.8,3.2,-0.1
CCOC(=O)C1CCN(Cc2ccccc2[N+](=O)[O-])CC1,7.9,16.6,2.3,-0.2
COCCn1c(C)cc(C(=O)COC(=O)c2ccccc2Br)c1C,82.0*,6.9,-6.3,-0.1
O=C(Cc1c(F)cccc1Cl)N1CCC(c2ccncc2)CC1,41.9*,14.7,-0.3,-0.1
COC(=O)/C=C/CSc1nnc(-c2ccc(Cl)cc2Cl)o1,91.5*,12.7,1.0,0.0
O=C(c1ccccc1)n1c2ccccc2c2ccccc21,36.2*,18.1,-0.2,0.3
C=CCSc1nnc(NC(=O)Cn2[nH]c(=O)c3ccccc3c2=O)s1,3.9,0.3,0.3,-0.1
O=C(Nc1ccc(Br)cc1)c1cccc(S(=O)(=O)NCc2ccccc2)c1,40.6*,-1.1,2.5,-0.1
SMILES,TEAD-YAP inh,MITF inh,GPR151 ag,FBW7 activator
O=C(O)c1cccc(N/N=C/c2cc(Br)cs2)c1,37.8*,13.8,-8.1,-0.1
CN(CC1COc2ccccc2O1)c1nnnn1-c1ccccc1 (stereo unspecified),2.6,2.4,0.1,0.1
CC(C)(C)OC(=O)N1CCC(c2nc(-c3ccncc3)no2)CC1,4.4,-12.8,1.6,-0.2
CC(=O)c1ccc(-c2ccc(/C=C3/SC(=S)NC3=O)o2)cc1,-7.3,74.2*,-1.2,-1.1
COC(=O)c1ccc(N2CCOCC2)c(NS(=O)(=O)c2ccc(OC)cc2)c1,58.3*,7.1,-0.7,0.0
CN1CCN(c2ccc(NC(=O)Cc3ccc(Cl)cc3)cc2)CC1,-18.6,9.4,0.7,0.0
CCC(C)n1c(=S)[nH]c2ccc(Cl)cc2c1=O (stereo unspecified),-6.2,7.8,1.3,0.0
O=C(NCCC12CC3CC(CC(C3)C1)C2)c1cc([N+](=O)[O-])ccc1Cl,46.3*,8.2,-0.7,-0.1
Cc1ccc(C(=O)c2oc3ccc4c(C)cc(=O)oc4c3c2-c2ccccc2)cc1,62.1*,-5.4,-1.5,-0.1

# Screening data: PubChem, The Scripps Research Institute Molecular Screening Center
